Molecules are shown by their SMILES. Hit rate of the full screen: of about 410,000 compounds, about 480 (0.12%) were called active. The full list was thinned out, with actives kept by preference. Values without a mark were called inactive. Cut-off read from the data, not from the text of the source: active = activation above about 50%; inconclusive = mostly about 30% to 49%; inactive = weaker than that.

Sequence of Mucolipin-1 (Homo sapiens) (Q9GZU1 whole entry, looked up, the tested form may be a part): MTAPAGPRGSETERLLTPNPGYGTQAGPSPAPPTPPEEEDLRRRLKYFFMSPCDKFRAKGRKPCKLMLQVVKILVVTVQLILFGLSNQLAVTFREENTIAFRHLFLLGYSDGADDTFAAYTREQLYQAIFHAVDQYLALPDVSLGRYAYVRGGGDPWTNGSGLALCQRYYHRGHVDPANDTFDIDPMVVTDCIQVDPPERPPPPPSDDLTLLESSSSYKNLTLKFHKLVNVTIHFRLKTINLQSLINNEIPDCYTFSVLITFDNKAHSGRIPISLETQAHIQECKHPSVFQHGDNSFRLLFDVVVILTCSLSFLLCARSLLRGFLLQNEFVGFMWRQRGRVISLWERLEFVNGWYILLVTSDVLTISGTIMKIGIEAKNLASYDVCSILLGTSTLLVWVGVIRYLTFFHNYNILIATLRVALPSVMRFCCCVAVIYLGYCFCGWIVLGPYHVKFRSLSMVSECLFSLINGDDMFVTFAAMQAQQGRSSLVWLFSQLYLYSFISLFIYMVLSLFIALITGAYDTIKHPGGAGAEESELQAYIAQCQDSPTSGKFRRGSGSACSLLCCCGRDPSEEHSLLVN

This test concerns the target Mucolipin-1 (Homo sapiens) (UniProt Q9GZU1). The test can be described thus: qHTS for Agonists of the Human Mucolipin Transient Receptor Potential 1 (TRPML1). Note: 0% is about no effect. As to conditions: TRPML1-expressing cells, Ca2+ dye fluorescence, FDSS; hits give high values. From the text: Mutations of human Mucolipin transient receptor potential 1 (TRPML1) cause type IV mucolipidosis (ML4), a devastating neurodegenerative disease in young children. […] Currently, there is no treatment for ML4. […] Under physiological conditions, TRPMLs regulate membrane trafficking by transducing information about PI(3,5)P2 levels into changes in juxtaorganellar Ca2+, thereby triggering membrane fusion/fission events in the late endocytic pathways (endolysosomal trafficking). In addition, TRPML1 mediates release of Fe2+ from late endosomes and lysosomes, which is essential for cellular iron metabolism. Thus, impaired ion (Ca2+ and Fe2+) homeostasis underlies lysosomal dysfunction and ML4 phenotypes. In ML4 cells, the problem is twofold. First, defective Ca2+-dependent membrane trafficking due to TRPML1-deficiency causes accumulation of lipids and other bio-materials in the lysosome. The second strike comes from the lysosomal iron overload (due to impairment of TRPML1's Fe2+ conductivity), which converts the accumulated materials into the nondegradable (resistant to lysosomal degradation) lipofuscin (also called aging pigment) in the lysosome. Lipofuscin accumulation dramatically compromises the functions of lysosomes.
Niemann-Pick type C (NPC) disease is another lysosome storage disease (LSD) with severe neurodegeneration during the childhood. Currently, there is no cure for NPC. […] Thus, TRPML1 is likely to be an essential regulator of lysosome ion homeostasis. We specifically hypothesize that stimulating TRPML1's Fe2+/Ca2+ channel activity in the lysosome using synthetic agonists can alleviate neurodegeneration associated with ML4 or NPC.
To this end, a high throughput screen was developed in a miniaturized format to screen against the Molecular Libraries Small Molecule Repository (MLSMR) to find small molecules that act either as inhibitors or agonist against the TRPML1 channel.
NIH Chemical Genomics Center [NCGC]
NIH Molecular Libraries Probe Centers Network [MLPCN]
Assay Submitter (PI): Haoxing Xu, University of Michigan Ann Arbor
TRPML1-DL cells are dissociated from flasks, counted and, brought up to a density of 500,000 cells per mL of media containing a 1X Tet inducer. Using a Multidrop Combi, 3uL of this cell solution is dispensed to each well of a 1536 TC treated, black, clear bottom hi base plate for a final cell density of 1,500 cells per well. The assay plates are incubated overnight (approximately 16 hours) at 37 degrees C and 5% CO2. Using a Multidrop Combi, 2uL of ABD Ca8 no wash dye plus quencher is added to each well. The assay plates incubate at room temperature in the dark for 45-90 minutes. The assay plate is read on the FDSS using the following protocol: 10 second baseline read, 23nL of compounds and controls are added using 1536 pintool, agonist read for 110 seconds, 1 uL EC80 addition (4uM final 54-4 diluted in media), antagonist read for 110 seconds.
For orientation: Quantitative high-throughput screening tests each substance at several concentrations.
Regarding `COC(=O)C(CC(C)C)NS(=O)(=O)c1cc(Br)ccc1Br` (stereo unspecified), the activation is 1.9%.
As for `Cc1cc(=O)n(CC(=O)Nc2cccc([N+](=O)[O-])c2)c(-n2nc(C)cc2C)n1`, the figure is 1.21%; as for `COc1ccc(OC)c(NC(=O)CSC2=Nc3ccccc3C3=NC(CC(=O)NCc4ccc(F)cc4)C(=O)N23)c1` (stereo unspecified), 2.38%.
In the case of `Cc1nc(N2CCN(c3ccccn3)CC2)c2c(C)c(C(=O)Nc3ccc(F)c(Cl)c3)sc2n1`, the activation was -0.23%.
Take `COc1ccc(CN(Cc2ccccc2)C(=O)c2ccc(O)cc2)cc1COc1ccc(NC(C)=O)cc1`: the activation was 1.13%.
Take `CCOC(=O)CNC(=O)c1cc2c(=O)n3cccc(C)c3nc2s1`: the activation was 0.461%.
The same measure for `Cc1cc[n+](C2CCCCC2)cc1`: 3.69%; for `CCCCOc1ccc(C(=O)NO)cc1`: -0.809%.
For the compound `Cc1cc(C)cc(NC(c2nnc(-c3cccc(F)c3)o2)c2ccc(F)cc2Cl)c1` (stereo unspecified), the activation is 0.152%.
As to `Clc1cccc[n+]1CCCC[n+]1ccccc1Cl`, the activation was -0.384%.
On to `O=C(Nc1ccccc1)c1ccccc1OCc1ccccc1`, for which the activation was 0.0539%.
Consider `CCCCC(CCCC)c1ccc(C=Nc2ccc(/C=C/c3ccnc4ccccc34)cc2)cc1`, for which the activation was 5.8%.
As for `N#Cc1ccc[n+](CC(=O)c2ccc(O)c(O)c2)c1`, the activation is 6.5%.
As for `C=C1C=C(C)n2ncc(C(=O)Nc3ccccc3O)c2N1`, the figure is -0.539%; as for `Cc1ccc(CCNC(=O)Cn2c(-c3cccs3)cc3cc(F)ccc32)cc1`, -0.443%; as for `CCC(=O)N(Cc1ccccc1)c1ccccn1`, -0.645%.
Regarding `Cc1cccc(-n2ncc(C(=O)N3CCN(c4ccc(Cl)cc4)CC3)c2C2CCN(C(=O)OC(C)(C)C)CC2)c1`, the activation is 51.3% (active).
As for `COc1cc(OC)c(OC)cc1/C=C1\C=Cc2ccccc21`, the figure is -0.666%; as for `COc1ccc(C(=O)c2oc3ccccc3c2NC(=O)COc2cccc(C)c2)cc1`, -0.131%; as for `COc1ccc(/C=C(/NC(=O)c2ccc(C)cc2)c2nc3ccccc3[nH]2)cc1OC`, 50.1% (active).
As for `CCOc1ccc(NC(=O)c2cnn(-c3ccccc3)c2-n2cccc2)cc1`, the figure is -0.36%.
As for `NC(=O)Nc1ccc(/C=C/c2ccnc3ccccc23)cc1`, the figure is -0.0317%; as for `C=C1C=C(C(F)F)n2ncc(C(=O)NCCc3ccccc3OC)c2N1`, -1.28%.
Take `C=CCCN(C(Cc1ccccc1)C(=O)OC)S(=O)(=O)c1cc(Br)ccc1Br` (stereo unspecified): the activation was 2.52%.
Take `CN(C)c1ccc(/C=C/c2c3ccccc3nc3ccccc23)cc1`: the activation is 0.354%.
As for `CCN(CC)/[N+]([O-])=N/OCOC(=O)Cc1c(C)n(C(=O)c2ccc(Cl)cc2)c2ccc(OC)cc12`, the figure is 1.25%; as for `CC1=C(c2ccc(F)cc2)S(=O)(=O)N=C1N1CCC(C(=O)NCCc2ccccc2C)CC1`, 2.54%; as for `Cc1nn(CC(=O)O)c(=O)c2cc3cc(F)ccc3n12`, -0.613%.
As to `Cc1cccc(N2CCN(C(=O)CCn3c(=O)c4cccn4c4cccnc43)CC2C)c1` (stereo unspecified), the activation is 0.62%.
The same measure for `O=C(c1cnn2c1NC(=C1CC1)C=C2C(F)F)N1CCc2ccccc2C1`: -0.995%.
The same measure for `Cc1c(CCO)sc[n+]1CC(=O)c1ccc2ccccc2c1`: -0.38%; for `O=C(c1ccc2c(c1)N(Cc1ccccc1F)C(=O)c1ccccc1S2(=O)=O)N1CCOCC1`: -0.566%.
Regarding `CCOc1ccccc1N(CC)C(=O)c1cc2ccc3cccnc3c2[nH]1`, the activation was 1.16%.
For `CN(C)c1ccc(/C=C2\NC(=S)N(Cc3ccccc3)C2=O)cc1`, the activation is 66.5% (active).
With `ClC/C=C/C[n+]1ccccc1Cl`, the activation is 0.254%.
In the case of `COc1cc(NS(=O)(=O)c2cccs2)cc(OC)c1`, the activation is -1.48%.
As to `Oc1ccc(Cl)cc1C1C=C(c2ccc3c(c2)OCO3)NC(c2c(F)cccc2Cl)N1` (stereo unspecified), the activation was 0.805%.
The same measure for `CCCOc1ccc(C2c3c(-c4ccccc4O)n[nH]c3C(=O)N2Cc2cccnc2)cc1` (stereo unspecified): 1.02%; for `O=C1CCC[C@@H]2C[C@@]3(C[C@@H]4CCN1[C@H]24)Nc1ccccc1NC3=NCc1ccccc1`: 0.0295%; for `NC(=O)c1ccc(NC(=O)COC(=O)C(Cc2ccccc2)NC(=O)c2ccccc2)cc1` (stereo unspecified): 4.33%.
In the case of `COc1cccc(C(=O)c2sc3nc(-c4ccccc4)cc(C(F)(F)F)c3c2N)c1`, the activation is 98.2% (active).
Take `O=C1COc2ccc(-c3csc(-c4ccc(Cl)cc4)n3)cc2N1`: the activation is -0.602%.
For `Nc1ccc(/C=C/c2ccnc3ccccc23)c([N+](=O)[O-])c1`, the activation was 17.6%.
The same measure for `CCOC1=C2[C@@H](CN(S(=O)(=O)c3ccc(C)cc3)[C@H]2c2ccccc2F)[C@H]2C(=O)N(Cc3ccccc3)C(=O)[C@H]2C1`: 1.29%; for `COC(=O)C1=C(C(=O)OC)[C@@H]2N(Cc3ccccc3)c3ccccc3[C@@]23C[C@@H](C(=O)OC)N(S(=O)(=O)c2ccc(C(F)(F)F)cc2)C3=N1`: -0.417%.
As for `OC(Cc1ccc2ccccc2n1)c1ccc(Cl)c(Cl)c1` (stereo unspecified), the activation is 0.0951%.
